GPR151 activ – activates the human receptor GPR151. PathHunter beta-arrestin GPR151 cells, luminescence. activation, % at 11.2 µM. hit rate 1% among 650,000. AID 1508602; in the data active = activation above about 4.9%
TEAD-YAP block – TEAD-YAP interaction inhibition. inhibition, % at 9.12 µM. hit rate 1.4% among 640,000. AID 1259422. HEK-TIYL cells, TEAD-Gal4/YAP UAS-luciferase luminescence; in the data active = inhibition above about 32%
MITF inh – human MITF inhibition, primary screen; hit rate 0.91% among 650,000; inhibition, % at 2.6 µM; AID 1259374; AlphaScreen MITF homodimerization, bead proximity signal; in the data active = inhibition above about 50%
Target sequence (O75030 whole entry, looked up): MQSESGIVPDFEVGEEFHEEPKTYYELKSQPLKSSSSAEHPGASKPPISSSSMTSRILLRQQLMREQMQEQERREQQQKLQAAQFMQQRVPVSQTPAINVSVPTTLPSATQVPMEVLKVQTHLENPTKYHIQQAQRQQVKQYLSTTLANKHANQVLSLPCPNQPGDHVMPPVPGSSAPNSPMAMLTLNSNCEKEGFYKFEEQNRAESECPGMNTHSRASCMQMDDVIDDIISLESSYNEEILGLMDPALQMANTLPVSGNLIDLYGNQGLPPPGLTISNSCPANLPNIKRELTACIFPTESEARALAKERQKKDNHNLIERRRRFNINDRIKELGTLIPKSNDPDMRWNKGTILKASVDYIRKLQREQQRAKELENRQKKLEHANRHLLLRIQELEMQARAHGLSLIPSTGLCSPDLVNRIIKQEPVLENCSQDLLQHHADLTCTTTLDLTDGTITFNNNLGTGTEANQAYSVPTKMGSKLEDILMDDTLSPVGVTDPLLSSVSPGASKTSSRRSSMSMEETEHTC
FBW7 act – activators of human E3 ligase FBW7. Q969H0. AlphaScreen FBW7–phospho-cyclin E peptide binding, activator screen. normalized activity (activation), % at 26.1 µM. hit rate 0.13% among 650,000. AID 1259310; in the data active = normalized activity above about 1.9%;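 also: purified mutant Fbw7 with reduced substrate affinity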
GPR151 conf act – confirmation of human GPR151 activators; AID 1508609; shares compounds with GPR151 activ; activation, % at 11.2 µM; GPR151 PathHunter beta-arrestin cells, luminescence, 90 min; % of EA-reagent control over plate median; 6,700 tested, under 10 active;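 active = mean percent activation across replicates above the confirmation screen cutoff of 4.91%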
GPR119 ag – counter-screen for GPR151 activators: effect on human GPR119. shares compounds with GPR151 activ. AID 1508611. GPR119 PathHunter beta-arrestin cells, luminescence, 90 min; 0 = compound-well median, 100 = enzyme-acceptor control. hit rate 0.3% among 6,700. activation, % at 11.2 µM;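 active = mean percent activation in the counterscreen above 29.09%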;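 also: counterscreen on off-target GPR119 to flag nonselective hits from the GPR151 activator screen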
Large screens that a line does not name were inactive (follow-up assays come after a bar, where shown). The list is not random: actives were taken first. Their share in the collection is about 3.5%.

CCn1cc(-c2ccc3cnc(Nc4ccc(-n5cnc(N6CCOCC6)n5)cc4)nc3c2Cl)cn1	none
Cc1ccc(NC(=O)C(CC(=O)O)C2CCCO2)cc1 (configuration not stated)	GPR151 activ 18.6 | GPR151 conf act inactive | GPR119 ag inactive
CCOC(=O)c1[nH]c(C)c(C(=O)Nc2c(C)n(C)n(-c3ccccc3)c2=O)c1C	GPR151 activ 6.5 | GPR151 conf act inactive | GPR119 ag inactive
CCC(=O)Nc1nnc(SCC(=O)Nc2ccc(Cl)c(Cl)c2)s1	GPR151 activ 8.9 | GPR151 conf act inactive | GPR119 ag inactive
CSc1ccccc1C(=O)Nc1ccccc1Cl	GPR151 activ 8.2 | GPR151 conf act inactive | GPR119 ag inactive
O=C(Nc1ccc(Br)cc1)c1cccc(N2C(=O)C3CCCCC3C2=O)c1 (configuration not stated)	GPR151 activ 7.5 | GPR151 conf act inactive | GPR119 ag inactive
CC(C)[C@H](NC(N)=O)C(=O)Nc1ccc(I)cc1	GPR151 activ 5.9 | GPR151 conf act inactive | GPR119 ag inactive
Cc1nnc(NC(=O)c2ccc3c(c2)C(=O)N(CC2CCCO2)C3=O)s1 (configuration not stated)	GPR151 activ 6.9 | GPR151 conf act inactive | GPR119 ag inactive
COc1ccc2c(c1)CCN(C(=O)c1ccc(OCc3nc(C)cs3)cc1)C2	none
COc1ccc2oc(-c3ccccc3)c(C(=O)O)c2c1	none
COc1cc(Nc2ccnc(Nc3cccc(N(C)C)c3)n2)cc(OC)c1OC	none
CC1CCCC(C)N1CC(O)COCc1ccc(Cl)cc1 (configuration not stated)	none
COc1cc(OC)c(/C=C2/NC(=O)N(Cc3ccc(F)cc3)C2=O)c(OC)c1	GPR151 activ 6.2 | GPR151 conf act inactive | GPR119 ag inactive
CCOP(=O)(OCC)c1nc(-c2cccc3ccccc23)oc1NCc1ccco1	GPR151 activ 5.3 | GPR151 conf act inactive | GPR119 ag inactive
O=C(NCc1ccc(F)cc1)c1nn2c(C(F)(F)F)cc(-c3ccccc3)nc2c1Br	GPR151 activ 5.9 | GPR151 conf act inactive | GPR119 ag inactive
Clc1cc2nc(-c3ccco3)c(-c3ccco3)nc2cc1Cl	none
O=C(CN1C(=O)S/C(=C\c2cccs2)C1=O)N1CCCC1	GPR151 activ 5.5 | GPR151 conf act inactive | GPR119 ag inactive
O=c1c(CN2CCN(c3ccc(F)cc3)CC2)coc2ccccc12	none
COC(=O)c1ccc2c(=O)n(Cc3ccc(C(=O)NC4CCCCCC4)cc3)c(=S)[nH]c2c1	GPR151 activ 6.0 | GPR151 conf act inactive | GPR119 ag inactive
Cc1c(C(=O)N(C)C)sc2c1c(=O)n(-c1ccc(Cl)cc1)c(=O)n2CC1OCCO1	GPR151 activ 6.0 | GPR151 conf act inactive | GPR119 ag inactive
O=C(c1ccc(N2CCCCCC2)c([N+](=O)[O-])c1)N1CCOCC1	none
CSc1nc(N)nc(SC(C(=O)O)c2ccccc2)c1C#N (configuration not stated)	GPR151 activ 8.6 | GPR151 conf act inactive | GPR119 ag inactive
CCOc1ccc2[nH]c(=O)c(CN(CCOC)C(=O)Nc3cccc(OC)c3)cc2c1	none
CC(=O)c1cccc(NC(=O)CN(C)S(=O)(=O)c2ccc(F)cc2)c1	GPR151 activ 5.9 | GPR151 conf act inactive | GPR119 ag inactive
O=C(C1CCCCC1)N1CCC(c2nc3ccccc3[nH]2)CC1	GPR151 activ 5.8 | GPR151 conf act inactive | GPR119 ag inactive
CCOc1cc(C2C(C(=O)OC)=CN(C(C)C)C=C2C(=O)OC)cc(Br)c1O	GPR151 activ 7.2 | GPR151 conf act inactive | GPR119 ag inactive
CC(C)N(C(=O)Cn1cc(SCC(=O)NCC2CCCO2)c2ccccc21)C(C)C (configuration not stated)	GPR151 activ 11.8 | GPR151 conf act inactive | GPR119 ag inactive
COc1cc(=O)n2c(c1C(=O)NCc1cccs1)CCN(C(=O)C1CC=CCC1)CC2 (configuration not stated)	none
COc1ccc(/C=C(/C#N)c2nc(C3CC3)cs2)cc1OC	none
CCOCCOC(=O)C1=C(C)NC2=C(C(=O)CC(c3ccc(OC)cc3)C2)C1c1ccc(OC)c(Br)c1 (configuration not stated)	none
COc1ccc(C(=O)NNC(=O)C(=O)NC(C)(C)C)cc1OC	none
CSc1ccc(C=C2C(=O)c3ccccc3C2=O)cc1	none
CCOc1ccc(CN2CCN(c3ccccn3)CC2)cc1	none
CCc1ccccc1-n1c(C)c(C)n2c3c(=O)n(CC)c(=O)n(C)c3nc12	GPR151 activ 5.1 | GPR151 conf act inactive | GPR119 ag inactive
Fc1ccccc1/C=N\Nc1nc2ccccc2o1	GPR151 activ 11.0 | GPR151 conf act inactive | GPR119 ag inactive
Cc1ccc(N2C(=O)CC(NC34CC5CC(CC(C5)C3)C4)C2=O)cc1 (configuration not stated)	none
O=C(O)COc1ccc(/C=N/NC(=O)Cn2nnc(-c3ccccc3Cl)n2)cc1	GPR151 activ 7.8 | GPR151 conf act inactive | GPR119 ag inactive
c1cncc(CNc2ccn3ncc(-c4cccc5ccccc45)c3n2)c1	none
O=C(COc1ccc(Cl)cc1)Nc1nnc(-c2cccs2)o1	none
O=C1CCCN1CCn1cnc2c(NCCO)nc(Nc3ccc(N4CCOCC4)cc3)nc21	GPR151 activ 5.6 | GPR151 conf act inactive | GPR119 ag inactive
COC(=O)c1c(NC(=O)c2cnn3c(C(F)(F)F)cc(-c4ccc(OC)cc4)nc23)sc2c1CCC(C)C2 (configuration not stated)	none
CCCCOc1ccc(C(=O)Nc2ccccc2C(=O)Nc2ccc(C)cc2C(=O)c2ccccc2)cc1	none
CCCCC(=O)NC(c1cccs1)c1ccc2ccccc2c1O (configuration not stated)	none
CCOC(=O)c1sc(NC(=O)C(C)Sc2nnc(CNC(=O)c3ccccc3F)n2C2CCCCC2)c(C(=O)OCC)c1C (configuration not stated)	none
Cc1ccc(-c2ccc(CN3CCN(C)C(CCO)C3)cc2)o1 (configuration not stated)	none
CC(C)c1ccc(CN2CCc3nnc(C(C)NC(=O)c4ccco4)n3CC2)cc1 (configuration not stated)	none
COc1cccc(OC)c1CN1CCN(C2CCN(C(C)C)CC2)C(CCO)C1 (configuration not stated)	none
COC(=O)CN1C(=O)S/C(=C\c2cc(Br)c(OC)c(OC)c2)C1=O	GPR151 activ 14 | GPR151 conf act inactive | GPR119 ag inactive
CCOC(=O)c1c(NC(=O)CC)sc2c1CCCC2	GPR151 activ 5.1 | GPR151 conf act inactive | GPR119 ag inactive
COCCCNc1nc2nonc2nc1N1CCN2CCCC2C1 (configuration not stated)	none
